# High-throughput results from PubChem.
# A549 tox-1 – counter-screen for Nrf2 inhibitors: cytotoxicity in A549 cells; hit rate 0.16% among 390,000; Potency, µM (series often up to 46 µM), usual class: inhibitors; AID 504648; A549 ARE-Fluc cells, CellTiter-Fluor viability, 18-24 h
#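 Cytotoxicity counterscreen: CellTiter-Fluor fluorescence was measured in A549 ARE_Fluc cells after 18-24 h of compound exposure in a concentration series. The subsequent BugLite luminescent read reports ARE-luciferase activity.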
# HepG2 viability – counter-screen for TGF-b inhibitors: cytotoxicity in HepG2 cells. HepG2 CAGA-GFP viability, ATP luminescence, 18 h. Potency, µM (titrated, usually from 46.1 µM), usual class: cytotoxic. hit rate 0.76% among 410,000
#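 HepG2 CAGA-GFP cells (1000/well, DMEM with 1% FBS) received compound, then TGF-beta at 500 pg/mL final, and were incubated 18 hours at 37 degrees C. Viability was read by CellTiter-Glo luminescence. Media-only wells were set as complete cell-killing and DMSO as no toxicity.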
# Nrf2 ARE act – activators of Nrf2 (ARE) signaling; hit rate 0.31% among 410,000; AREc32 ARE-luciferase reporter (MCF7-derived line), luminescence, 24 h; Potency, µM (doses to about 46.1 µM), most hits filed as activators; also: nearly all actives have a fitted effect of over 65% in size
#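 Cells of the AREc32 ARE-luciferase line are plated in OPTI-MEM containing 5% FBS and left overnight at 37 deg C. Compounds are pinned in, incubation continues 24 hr, and firefly luciferase signal is then measured.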
# TGFb SMAD3 inh – blocks TGF-b signaling. HepG2 CAGA-GFP TGF-b/SMAD3 reporter, GFP fluorescence, 18 h; TGF-beta stimulated, 500 pg/mL final. Potency, µM (doses to about 46.1 µM), usual class: inhibitors. hit rate 1.2% among 410,000; also: nearly all actives have a fitted effect of over 65% in size
#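 GFP signal (ex488/em500-530) from TGF-beta-stimulated HEPG2 CAGA-GFP cells, 500 pg/mL final, 18 h at 37 degrees C in DMEM plus 1% FBS, normalized to unstimulated and DMSO-stimulated controls.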
# Nrf2 inh – blocks Nrf2 signaling; A549 ARE-Fluc reporter, luciferase luminescence, 18-24 h; Potency, µM (top dose mostly 46 µM), most hits filed as inhibitors; hit rate 2.1% among 360,000; also: nearly all actives have a fitted effect of over 60% in size
#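 Cells were seeded and rested 2 h, then exposed to compounds for 18-24 h. CellTiter-Fluor was read first as a viability measure. BugLite was added 15 min before the final luminescent read of ARE-luciferase activity in A549 cells.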
# FLuc counter 3 – counter-screen for Nrf2 inhibitors: firefly luciferase enzyme inhibition; AID 720522; shares compounds with Nrf2 inh; purified firefly luciferase, luminescence inhibition; hit rate 4% among 1,400; Potency, µM (top dose mostly 57.5 µM), most hits filed as inhibitors; also: nearly all actives have a fitted effect of over 65% in size
# Target sequence (P08659 whole entry, looked up): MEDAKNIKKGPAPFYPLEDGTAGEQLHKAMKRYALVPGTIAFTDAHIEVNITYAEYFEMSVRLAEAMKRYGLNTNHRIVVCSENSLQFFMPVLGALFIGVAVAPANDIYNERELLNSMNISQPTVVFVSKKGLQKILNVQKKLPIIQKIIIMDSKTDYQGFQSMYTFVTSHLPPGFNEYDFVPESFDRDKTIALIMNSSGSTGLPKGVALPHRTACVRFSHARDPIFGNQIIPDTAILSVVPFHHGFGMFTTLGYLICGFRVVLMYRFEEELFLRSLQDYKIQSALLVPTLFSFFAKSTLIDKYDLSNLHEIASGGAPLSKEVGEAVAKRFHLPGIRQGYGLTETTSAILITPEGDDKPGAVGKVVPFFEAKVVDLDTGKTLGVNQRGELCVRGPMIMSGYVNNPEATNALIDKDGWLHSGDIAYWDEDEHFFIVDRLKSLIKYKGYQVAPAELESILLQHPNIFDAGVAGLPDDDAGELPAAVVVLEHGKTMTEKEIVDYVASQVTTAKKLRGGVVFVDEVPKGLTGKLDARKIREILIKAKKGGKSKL
# A549 tox-2 – toxic to A549 ARE-Fluc cells in Nrf2 counterscreen | hit rate 2% among 1,400 | Potency, µM (titrated, usually from 46.1 µM), actives largely listed as inhibitors | AID 720523 | shares compounds with Nrf2 inh | A549 ARE-Fluc cells, cytotoxicity counterscreen;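 also: cells exposed to compounds for 18 to 24 hours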
# ARE-Fluc inh – confirmation of Nrf2 inhibitors in A549 ARE reporter cells | Potency, µM (top dose mostly 46.1 µM), hits mostly inhibitors | shares compounds with Nrf2 inh | hit rate 74% among 1,400 | A549 ARE-firefly luciferase reporter, luminescence; also: nearly all actives have a fitted effect of over 65% in size
# Numbers stand for hits; - = inactive; ? = inconclusive; . = no result shown; [ ] = remark or other dose. Rows were chosen to be rich in hits. Some 3.6% of all compounds tested hit in one or more screens of this group. Calls follow the shape of the dose curve; as a rule, active = well fitted curve in the direction sought with a large enough effect; inconclusive = small, poorly fitted or top-dose-only effect, or another doubt; inactive = no such curve, though single readings can be large; an effect the other way counts as inactive or inconclusive.
SMILES,A549 tox-1,HepG2 viability,Nrf2 ARE act,TGFb SMAD3 inh,Nrf2 inh,FLuc counter 3,A549 tox-2,ARE-Fluc inh
C/C(=N\NC(=O)c1cc2ccccc2cc1O)c1ccccn1,-,-,-,-,?,.,.,.
CN(Cc1cnc2nc(N)nc(N)c2n1)c1ccc(C(=O)NC(CCC(=O)O)C(=O)O)c2ccccc12 (centres undefined),-,-,-,-,0.041µM,-,-,0.033µM
COc1cc(OC)cc(C(=O)NCC(=O)OCC(=O)N2CC(C)CC(C)C2)c1 (centres undefined),-,-,-,-,-,.,.,.
CC1CC2(C)C(=CC1=O)CCC1C2C(O)CC2(C)C1CCC2(O)C(=O)CO (centres undefined),-,-,-,-,0.12µM,-,-,0.18µM
COc1cc(NCCCC(C)N)c2ncccc2c1 (centres undefined),?,-,-,-,5.8µM,-,-,?
COc1ccc(CN(C)Cc2nc(Cc3cccc(F)c3)no2)c2cccnc12,?,-,-,?,3.3µM,-,-,?
COc1cccc(C(=O)N(Cc2ccccc2)Cc2cc3cc4c(cc3[nH]c2=O)OCCO4)c1,-,-,-,-,2.6µM,-,-,?
CC1CCCCC12NC(=O)N(CC(=O)Nc1ccccc1F)C2=O (centres undefined),-,-,-,-,-,.,.,.
N#C/C(=N\Nc1cccc(C(F)(F)F)c1)C(=O)c1ccsc1,-,-,-,10µM,?,21µM,?,.
Cc1ccc(-c2ccc(SCC(=O)NC3CCCCC3)nn2)cc1,-,-,-,-,-,.,.,.
Cc1ccc(S(=O)(=O)N2C[C@@H]3CCCC[C@@H]3[C@@H](C)[C@H]2c2cn(Cc3ccccc3)c3ccccc23)cc1,-,-,-,-,1.8µM,-,-,2.9µM
COc1ccc(CCNC(=O)CCc2c(C)nc3cc(-c4ccccc4)nn3c2C)cc1OC,-,-,-,-,?,.,.,.
CN1CCCC2(CCCN(Cc3nc(Cc4cccc(C(F)(F)F)c4)no3)C2)C1 (centres undefined),-,-,-,-,-,.,.,.
CN(C)CCNC(=O)c1ccccc1,-,-,-,-,-,.,.,.
COc1ccc(NC(=O)c2cc(S(=O)(=O)N3CCOCC3)ccc2N2CCOCC2)cc1,?,-,-,-,-,.,.,.
C/C(N)=C(/C#N)C(=O)COC(=O)c1ccc(O)cc1,-,-,-,-,-,.,.,.
CCC(CC)C(=O)OCC(=O)C1(O)CCC2C3CCC4=CC(=O)CCC4(C)C3C(O)CC21C (centres undefined),-,-,-,-,0.33µM,-,-,0.1µM
Cc1ccc(NC(=O)c2cnn(-c3ccccc3)c2C)cc1,-,-,-,-,?,.,.,.
COc1ccc(-c2nc(CSCC(=O)N3CCN(c4ccccc4)CC3)c(C)o2)cc1,?,-,-,?,2.6µM,-,-,?
O=C1CN(c2nc(-c3cccnc3)nc3scc(-c4ccccc4)c23)CCN1,-,-,-,-,?,.,.,.
S=C(NCCC(c1ccccc1)c1ccccc1)Nc1ccccc1Cl,-,-,-,?,-,.,.,.
COCCNC(=S)N/N=C(\C)c1ccc(C)c([N+](=O)[O-])c1,-,-,-,-,-,.,.,.
O=C(NC1CCCC1)c1ccc(CSc2nc3ccncc3n2Cc2cccc(F)c2)cc1,-,-,-,?,?,.,.,.
CC[n+]1c(/C=C/c2cc([N+](=O)[O-])ccc2O)ccc2ccccc21,-,-,-,-,?,.,.,.
COc1cc(NS(=O)(=O)c2ccc3c(c2)CC(C)N3C(=O)C2CCC2)cc(OC)c1OC (centres undefined),-,.,.,.,6.5µM,-,-,2.6µM
SMILES,A549 tox-1,HepG2 viability,Nrf2 ARE act,TGFb SMAD3 inh,Nrf2 inh,FLuc counter 3,A549 tox-2,ARE-Fluc inh
CC1=C(C(=O)NC2CCCc3c2cnn3-c2cccc(C)c2C)OCCO1 (centres undefined),-,-,-,-,7.3µM,-,-,12µM
Cc1cc(Nc2ccccc2C(=O)O)n(-c2ccc([N+](=O)[O-])cc2)n1,?,-,-,-,6.5µM,-,-,?
COc1ccc(N2CCN(C(=O)Cc3csc(NC(=O)Nc4ccccc4OC)n3)CC2)cc1,-,-,-,-,?,.,.,.
COc1cccc(-c2nnc3n2N=C(C(C)(C)C)CS3)c1,-,-,-,?,7.3µM,-,?,.
Nc1c(Cl)ncnc1N/N=C/c1ccccn1,?,-,-,4µM,5.2µM,?,?,2.1µM
O=C1N=C(N2CCC(Cc3ccccc3)CC2)S/C1=C/c1cn[nH]c1-c1ccccc1,-,-,-,-,?,-,-,?
Cc1ccc(S(=O)(=O)N(C)Cc2ccc(C(=O)N/N=C/c3ccc(OC(F)F)cc3)cc2)cc1,-,-,-,?,5.8µM,-,-,6.5µM
CCOC(=O)c1cc(-c2ccc(C)cc2)n(CCC(=O)NCc2ccccc2)c1C,-,-,-,-,8.2µM,-,-,-
CCC(C)C(NC(=O)CCC(=O)OCC(=O)[C@@]1(O)CCC2[C@@H]3CCC4=CC(=O)C=C[C@]4(C)C3[C@@H](O)C[C@@]21C)C(=O)O (some centres undefined),-,-,-,-,0.18µM,-,-,0.21µM
COc1ccccc1Cn1cc(C(=O)c2ccccc2)c(=O)c2cc(OC)c(OC)cc21,-,-,-,?,-,.,.,.
Cc1nn(C)c(C)c1NC(=O)COc1ccc(Cl)cc1Br,-,-,-,-,8.2µM,-,-,7.3µM
O=C1N[C@@H](Cc2ccccc2)COC(=O)[C@H](Cc2ccc(F)cc2)C/C=C\C[C@H]1CC(=O)N(CCO)Cc1ccccc1,-,-,-,?,?,.,.,.
Cc1cc(C)n2c(=O)c3ccc(Cl)cc3nc2c1C#N,-,-,-,-,-,.,.,.
O=c1c2cnn(-c3ccccc3)c2nc(-c2ccco2)n1-c1ccccc1,-,-,-,-,9.2µM,-,-,18µM
COc1ccc(OC)c(/C=C/c2ccc3ccccc3[n+]2C)c1,.,-,.,-,.,-,-,7.3µM
c1ccc2nc(-c3ccc(N4CCOCC4)cc3)ccc2c1,-,-,-,?,?,.,.,.
Cc1cc(C(=O)Nc2nc3ccc(S(C)(=O)=O)cc3s2)c(C)o1,-[1.84 µM],-,-,-,-,.,.,.
COc1cc(C)c(C)cc1S(=O)(=O)NC1CC(C)(C)NC(C)(C)C1,-,-,-,-,-,.,.,.
C=CC(=O)N1C/C(=C/c2ccc(Cl)cc2)C(=O)/C(=C\c2ccc(Cl)cc2)C1,23µM,5µM,-,2.2µM,?,.,.,.
Cc1ccc(NC(=O)c2cc(S(=O)(=O)N3CCCCC3)ccc2N2CCOCC2)cc1,.,-,-,-,.,.,.,.
CN1C(=O)C2(NCCc3c2[nH]c2ccccc32)c2ccccc21 (centres undefined),-,-,-,?,-,.,.,.
NS(=O)(=O)c1ccc(CCNc2ncnc3sccc23)cc1,-,-,-,-,1.6µM,-,-,?
COc1cc(Cl)c(NS(=O)(=O)c2ccc3c(c2)CC(C)N3C(=O)C2CCC2)c(OC)c1 (centres undefined),-,-,-,?,9.2µM,-,-,8.2µM
